From PubChem BioAssay (NCATS)
Results filed as inconclusive are left out. Activity calls are given as the source filed them. Calls follow the shape of the dose curve; as a rule, active = well fitted curve in the direction sought with a large enough effect; inconclusive = small, poorly fitted or top-dose-only effect, or another doubt; inactive = no such curve, though single readings can be large; an effect the other way counts as inactive or inconclusive.

Tests used:
[1] = Cell Viability - LYMP2-001 (AID 921); also: series mostly up to about 92 µM; nearly all actives have a fitted effect of over 70% in size
Method in brief: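 Cellular ATP loss read by luciferase luminescence after 24 h compound exposure at 37 C in complete medium. LYMP2-001 lymphoblastoid cells, 2500/well; qHTS concentration-response data fitted with Hill equation for AC50.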

[2] = MultiTox-Fluor Cytotoxicity Assay - LYMP1-001 - Dead Cells (AID 946)
Method in brief: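 AC50 from Hill fit of concentration-response; data normalized to DMSO (basal) and 15 uM tetraoctylammonium bromide (100%). LYMP1-001 lymphoblastoid cells, 2500/well, 16 hr compound at 37 C; dead-cell protease fluorescence, Ex/Em 485/520.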

[3] = MultiTox-Fluor Cytotoxicity Assay - LYMP1-001 - Live Cells (AID 947)
[4] = Cell Viability - LYMP1-002 - Assay at 16 hr (AID 948)
Method in brief: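 ATP luminescence (CellTiter-Glo) was measured after 16 hr compound exposure at 37 C of 2500 lymphoblastoid LYMP1-002 cells per well. Concentration-response curves were fitted with the Hill equation to give AC50.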

[5] = MultiTox-Fluor Cytotoxicity Assay - LYMP1-002 - Live Cells (AID 955);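 also: cells exposed to compound for 16 hours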
Method in brief: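 In this qHTS viability format, lymphoblastoid cells (LYMP1-002, human) received compound for 16 hr at 37 C. Fluorogenic GF-AFC cleavage by viable cells was detected at 405/510 nm after 1 h at room temperature.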

[6] = MultiTox-Fluor Cytotoxicity Assay - LYMP1-002 - Dead Cells (AID 960); also: nearly all actives have a fitted effect of over 60% in size
Method in brief: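 Concentration-dependent increases in membrane-leaked protease activity are quantified in LYMP1-002 cells after 16 hr treatment; values are normalized against DMSO and tetraoctylammonium bromide (15 uM) controls and AC50 derived by Hill modeling.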

[7] = MultiTox-Fluor Cytotoxicity Assay - LYMP1-003 - Dead Cells (AID 961); also: nearly all actives have a fitted effect of over 70% in size
Method in brief: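 Human lymphoblastoid LYMP1-003 cells (2500/well) were treated with compounds for 16 hr at 37 C in complete medium. Dead-cell protease release was read by bis-AAF-R110 fluorescence (Ex/Em 485/520). AC50 came from Hill fits, normalized to DMSO and 15 uM tetraoctylammonium bromide.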

[8] = MultiTox-Fluor Cytotoxicity Assay - LYMP1-003 - Live Cells (AID 962);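 also: cells exposed to compound for 16 hours at 37 °C; cytotoxic hits lower the live-cell protease signal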
Method in brief: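 Human lymphoblastoid line LYMP1-003 in complete culture medium, treated 16 hr with titrated compounds. Viable cells quantified via cell-permeant GF-AFC substrate fluorescence; AC50 derived by Hill fitting.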

[9] = Cell Viability - LYMP1-003 - Assay at 24 hr (AID 963)
Method in brief: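 The lymphoblastoid line was treated with titrated compounds for 24 hours, and viable cell number estimated from luciferase-based ATP luminescence.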

[10] = Cell Viability - LYMP1-003 - Assay at 40 hr (AID 964); also: series mostly up to about 92 µM; nearly all actives have a fitted effect of over 60% in size
Method in brief: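 Acute toxicity is scored as a concentration-dependent loss of intracellular ATP in LYMP1-003 cells (2500/well, complete medium) after 40 hr at 37 C, measured by CellTiter-Glo luminescence; AC50 values derive from standard Hill modelling.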

[11] = Cell Viability - LYMP2-003 (AID 965);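 also: cells exposed to compounds for 24 h before reading; nearly all actives have a fitted effect of over 50% in size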
Method in brief: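 CellTiter-Glo luminescence quantified ATP loss after 24 h compound treatment of LYMP2-003 lymphoblastoid cells at 37 C. Titration series were fitted with the standard Hill equation to give AC50.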

[12] = Cell Viability - LYMP2-004 (AID 966); also: nearly all actives have a fitted effect of over 65% in size
Method in brief: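 Viable-cell number estimated from ATP luminescence (CellTiter-Glo) in 2500 human lymphoblastoid cells/well after 24 hr at 37 C with compound. AC50 fitted to the standard Hill equation.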

[13] = Cell Viability - LYMP2-005 (AID 967); also: series mostly up to about 92 µM
Method in brief: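 LYMP2-005 human lymphoblastoid cells (2500/well) were treated with compounds for 24 h at 37 C. Intracellular ATP was then measured by CellTiter-Glo luminescence after 30 min at room temperature. AC50 values came from Hill-equation fits of qHTS concentration-response data.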

[14] = Cell Viability - LYMP2-009 (AID 968); also: series mostly up to about 92 µM; nearly all actives have a fitted effect of over 55% in size
[15] = Cell Viability - LYMP2-011 (AID 969); also: nearly all actives have a fitted effect of over 60% in size
Method in brief: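 Cells seeded at 2500 per well rest 5 hr before compound addition, then incubate 24 hr at 37 C. CellTiter-Glo reagent is added for 30 min at room temperature before luminescence detection.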

[16] = Cell Viability - LYMP2-013 (AID 970); also: series mostly up to about 92 µM; nearly all actives have a fitted effect of over 55% in size
Method in brief: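 In complete culture medium, human lymphoblastoid cells were dosed for 24 hr at 37 C, with tetraoctylammonium bromide (6.4pM to 92 uM) as positive control. Viability reflects luciferase-based ATP signal; AC50 derived from concentration-response curves.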

[17] = Cell Viability - LYMP2-015 (AID 971); also: nearly all actives have a fitted effect of over 55% in size
Method in brief: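 AC50 values reflect Hill-model fits of ATP-based luminescence (CellTiter-Glo) from a human lymphoblastoid line, 2500 cells/well, treated 24 hr at 37 C.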

[18] = Cell Viability - LYMP2-017 (AID 972); also: series mostly up to about 92 µM; nearly all actives have a fitted effect of over 55% in size
Method in brief: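 In this qHTS format, lymphoblastoid cells in complete medium receive test compound for a day at 37 C before ATP content is quantified by luciferase luminescence. Reported AC50 figures come from standard Hill-equation curve fitting.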

[19] = Cell Viability - LYMP2-019 (AID 973); also: nearly all actives have a fitted effect of over 55% in size
Method in brief: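 AC50 values come from Hill-equation modelling of qHTS concentration-response curves, where viability is measured as luciferase-based ATP luminescence in the lymphoblastoid line after 24 hr compound exposure in complete culture medium.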

[20] = Cell Viability - LYMP2-021 (AID 974)
Method in brief: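 In qHTS format, compounds are tested against 2500 lymphoblastoid cells per well for 24 h; viable cell number is inferred from ATP-driven luciferase light, and Hill-equation fitting yields AC50 values.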

[21] = Cell Viability - LYMP2-023 (AID 975)
Method in brief: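 In this qHTS, ATP-based luciferase luminescence (CellTiter-Glo) is quantified in human lymphoblastoid cells after 24 hr compound treatment at 37 C; tetraoctylammonium bromide serves as positive control. Concentration-response curves are Hill-fitted to give AC50.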

[22] = Cell Viability - LYMP2-025 (AID 976); also: series mostly up to about 92 µM
Method in brief: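 Luminescent ATP readout after 24 hr treatment of a human lymphoblastoid line (LYMP2-025, 2500 cells/well, 37 C). Reagent developed 30 min at room temperature; AC50 fitted with the Hill equation.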

[23] = Cell Viability - LYMP2-002 (AID 977); also: series mostly up to about 92 µM
Method in brief: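 Human lymphoblastoid cells (2500/well) in complete medium were preincubated 5 hr at 37 C, then exposed to compounds for 24 hr at 37 C. Intracellular ATP was read by CellTiter-Glo luminescence; AC50 came from Hill-equation concentration-response fits.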

[24] = Cell Viability - LYMP2-006 (AID 978); also: series mostly up to about 92 µM; nearly all actives have a fitted effect of over 60% in size
Method in brief: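 Potency values are Hill-fit AC50s for decreases in intracellular ATP (CellTiter-Glo luminescence). LYMP2-006 lymphoblastoid cells, 2500 per well, were exposed to compound in complete culture medium for 24 hr at 37 C.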

[25] = Cell Viability - LYMP2-007 (AID 979)
Method in brief: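 Measured via luciferase-based ATP quantitation: lymphoblastoid cells, 24 hr compound exposure at 37 C, AC50 from Hill fits.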

[26] = Cell Viability - LYMP2-008 (AID 980); also: nearly all actives have a fitted effect of over 60% in size
Method in brief: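 Measured: ATP-dependent luminescence, proportional to viable cell number, in human lymphoblastoid cells treated 24 hr with compound in complete culture medium. Values are AC50s from Hill-equation modelling of qHTS titrations.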

Measured: Potency

C=CCc1ccc(OC)c(OC)c1
inactive: [1] | [2] | [3] | [4] | [5] | [6] | [7] | [8] | [9] | [10] | [11] | [12] | [13] | [14] | [15] | [16] | [17] | [18] | [19] | [20] | [21] | [22] | [23] | [24] | [25] | [26]
